Activity calls are given as the source filed them. Unless noted, no rule for the calls is given here.

Data on 6 molecules can be found in PubChem BioAssay.

Experiment [1] in a line: anti-His antibody binders, primary screen, artefact control for SMM control protein annotation, biochemical, small-molecule microarray, 635 nm fluorescence (AID 1128).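 Also: score merges feature fluorescence with signal-to-noise for each printed compound spot.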 The note with it: anti-His Alexa647 antibody binding, higher = more signal.
Experiment [2] concerns Human papillomavirus type 1a E7 protein (residues 1-88). Nature of the experiment: HPV1a E7 small-molecule binders, primary screen, biochemical, small-molecule microarray, residues 1-88, 635 nm (AID 1129). The note with it: small-molecule microarray binding, fluorescence 635 nm; higher = more signal.
Experiment [3] addresses Focal adhesion kinase 1 (Homo sapiens) (UniProt Q05397). Briefly: small-molecule microarray binders of FAK, primary screen, biochemical, 635/667 nm fluorescence, BSA, DTT (AID 1130).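 Also: composite of spot emission at 667 nm and signal to noise over triplicate slides.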 The note with it: PTK2 binding, 635 nm fluorescence, higher = more signal.
Experiment [4] deals with Fibrinogen (Alexa647-labelled). Briefly: fibrinogen binders on compound microarrays, profiling panel, artefact control for SMM control-protein annotation, biochemical, small-molecule microarray, 635/667 nm fluorescence (AID 1131).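 Also: z-score merges 667 nm fluorescence with per-spot signal-to-noise over triplicate slides.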 The note with it: fibrinogen-A647 binding fluorescence, higher = more signal.
The target of experiment [5] is Follistatin (Homo sapiens) (UniProt P19883). Nature of the experiment: follistatin binders on small-molecule microarrays, primary screen, biochemical, small-molecule microarray, 635/667 nm fluorescence (AID 1132). The note with it: FST binding, 635 nm fluorescence, higher = more signal.
Chain of Follistatin (Homo sapiens) (P19883 whole entry, looked up): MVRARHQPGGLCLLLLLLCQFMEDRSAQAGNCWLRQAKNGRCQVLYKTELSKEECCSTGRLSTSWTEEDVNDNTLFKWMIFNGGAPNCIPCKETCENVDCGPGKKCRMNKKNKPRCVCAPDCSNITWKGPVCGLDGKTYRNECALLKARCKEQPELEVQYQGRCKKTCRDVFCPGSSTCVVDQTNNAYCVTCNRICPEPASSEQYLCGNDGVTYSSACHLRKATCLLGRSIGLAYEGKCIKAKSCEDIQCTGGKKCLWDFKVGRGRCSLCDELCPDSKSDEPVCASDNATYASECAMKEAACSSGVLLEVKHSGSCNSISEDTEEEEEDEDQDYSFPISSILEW
The target in experiment [6] is Fibroblast growth factor 2 (Homo sapiens) (UniProt P09038). Nature of the experiment: FGF2 binders on small-molecule microarrays, primary screen, biochemical, small-molecule microarray, 635/667 nm fluorescence (AID 1133). The note with it: small-molecule microarray binding, FGF2, fluorescence 635/667; higher = more signal.
Chain of Fibroblast growth factor 2 (Homo sapiens) (P09038 whole entry, looked up): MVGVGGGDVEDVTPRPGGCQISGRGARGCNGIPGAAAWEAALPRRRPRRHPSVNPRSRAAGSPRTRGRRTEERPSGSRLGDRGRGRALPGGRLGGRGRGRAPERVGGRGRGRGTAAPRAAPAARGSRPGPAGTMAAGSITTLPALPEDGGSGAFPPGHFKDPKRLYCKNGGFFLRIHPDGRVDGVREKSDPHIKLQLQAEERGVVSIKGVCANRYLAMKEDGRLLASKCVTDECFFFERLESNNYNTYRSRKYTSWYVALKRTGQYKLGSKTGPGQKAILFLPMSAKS
Experiment [7] can be described thus: mitochondrial membrane potential change in A549 cells, profiling panel, cell-based, JC-1 fluorescence, basal, 24 h, 100 nL (AID 1138).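 Also: A549 lung adenocarcinoma cells under basal conditions with no added stimulus; test concentration not given here.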 The note with it: higher = more signal.
A further experiment deals with Lefty1. Nature of the experiment: Lefty1 binders on small-molecule microarrays, primary screen, biochemical, small-molecule microarray, 635/667 nm fluorescence (AID 1139). The note with it: small-molecule microarray binding, fluorescence 635/667; higher = more signal.
The test system of experiment [8] is wheat germ agglutinin (Triticum aestivum), Alexa647-labelled. Briefly: wheat germ agglutinin binders on compound microarrays, profiling panel, artefact control for SMM control-protein annotation, biochemical, small-molecule microarray, 635/667 nm fluorescence (AID 1140).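 Also: score merges 667 nm feature emission with signal to noise over triplicate slides.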 The note with it: WGA-A647 binding, 635 nm fluorescence, higher = more signal.
The target in experiment [9] is Luciferin 4-monooxygenase (Photinus pyralis) (UniProt P08659). Nature of the experiment: firefly luciferase enzyme inhibitors, primary screen, biochemical, luminescence, purified enzyme, 2006 set (AID 1141).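 Also: cell-free assay with purified firefly luciferase at 100 ng per well in PBS; test concentration not given here.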 The note with it: SteadyGlo luminescence, 30 min, higher = more signal, called active from +8 up or from −8 down.
Chain of Luciferin 4-monooxygenase (Photinus pyralis) (P08659 whole entry, looked up): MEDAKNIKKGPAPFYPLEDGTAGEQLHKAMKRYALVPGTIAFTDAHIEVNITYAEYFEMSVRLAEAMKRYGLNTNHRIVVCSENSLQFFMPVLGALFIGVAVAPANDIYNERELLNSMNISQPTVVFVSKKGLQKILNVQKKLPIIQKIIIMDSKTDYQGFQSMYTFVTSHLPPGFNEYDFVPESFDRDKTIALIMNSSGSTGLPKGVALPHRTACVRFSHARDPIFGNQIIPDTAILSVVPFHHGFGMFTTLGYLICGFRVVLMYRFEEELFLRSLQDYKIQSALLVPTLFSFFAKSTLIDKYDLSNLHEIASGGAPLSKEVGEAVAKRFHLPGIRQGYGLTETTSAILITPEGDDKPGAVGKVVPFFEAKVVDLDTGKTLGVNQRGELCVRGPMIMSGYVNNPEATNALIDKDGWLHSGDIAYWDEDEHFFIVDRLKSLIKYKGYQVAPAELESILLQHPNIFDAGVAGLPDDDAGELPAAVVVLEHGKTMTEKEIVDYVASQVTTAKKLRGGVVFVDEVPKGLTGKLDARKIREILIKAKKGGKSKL
For experiment [10], the system named is Wnt5a (protein binding on small-molecule microarray). Briefly: Wnt5a binders on small-molecule microarray, primary screen, biophysical, 635/667 nm fluorescence (AID 1142).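 Also: fluorescence read at 667 nm with signal to noise per printed feature.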 The note with it: 635 nm fluorescence, higher = more signal.
The nature of experiment [11]: cell viability in Huh7 cells, primary screen, cytotoxicity control for HCV replication inhibitor project, CellTiter-Glo luminescence, basal, 48 h (AID 1143).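 Also: Huh7 hepatoma cells carrying a hepatitis C replication reporter with no stimulus; test concentration not given here.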 The note with it: Huh7 HCV replicon, higher = more signal, called active from +8 up or from −8 down.
Experiment [12] in a line: P. aeruginosa biofilm formation inhibitors, primary screen, PAO1 strain, BacTiter-Glo luminescence, LB-PBS (AID 1144). The note with it: 12 h, higher = more signal.
Experiment [13] is described as follows: CREB reporter modulators without forskolin, primary screen, cell-based, PC12, CRE-LacZ reporter, unstimulated (AID 1145). The note with it: no forskolin, luminescence, 4.5 h, higher = more signal, called active from +8 up or from −8 down.
Experiment [14] is described as follows: CREB reporter modulators under forskolin, primary screen, cell-based, PC12, CRE-LacZ reporter, forskolin-stimulated (AID 1146).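 Also: PC12 cells with 6xCRE LacZ reporter stimulated by forskolin 10 µM; beta-galactosidase reporter signal reflecting CREB driven transcription.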 The note with it: luminescence, 4.5 h, higher = more signal, called active from +8 up or from −8 down.
Experiment [15] deals with Streptavidin (Streptomyces avidinii) (UniProt P22629). Briefly: streptavidin binders on small-molecule microarray, primary screen, artefact control for SMM compound annotation, biophysical, 635/667 nm fluorescence (AID 1147).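 Also: signal reflects streptavidin binding to arrayed compounds as a control protein.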 The note with it: streptavidin binding, higher = more signal.
Chain of Streptavidin (Streptomyces avidinii) (P22629 whole entry, looked up): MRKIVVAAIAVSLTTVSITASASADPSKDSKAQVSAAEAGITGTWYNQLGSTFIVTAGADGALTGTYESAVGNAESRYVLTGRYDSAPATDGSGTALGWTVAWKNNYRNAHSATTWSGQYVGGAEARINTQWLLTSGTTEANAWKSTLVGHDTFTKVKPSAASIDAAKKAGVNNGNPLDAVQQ
Experiment [16] in a line: small-molecule binders of probe aInhba, primary screen, biochemical, small-molecule microarray, 635/667 nm fluorescence (AID 1148).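 Also: score merges 667nm spot fluorescence with signal-to-noise for antibody binding to printed compounds.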 The note with it: higher = more signal.
The target of experiment [17] is Torsin-1A (Homo sapiens) (UniProt O14656). Briefly: torsin A binders from cell lysate, primary screen, small-molecule microarray, wild-type, 635/667 nm (AID 1149). The note with it: COS7 hTOR1A-WT lysate, 635 nm fluorescence, higher = more signal.
Chain of Torsin-1A (Homo sapiens) (O14656 whole entry, looked up): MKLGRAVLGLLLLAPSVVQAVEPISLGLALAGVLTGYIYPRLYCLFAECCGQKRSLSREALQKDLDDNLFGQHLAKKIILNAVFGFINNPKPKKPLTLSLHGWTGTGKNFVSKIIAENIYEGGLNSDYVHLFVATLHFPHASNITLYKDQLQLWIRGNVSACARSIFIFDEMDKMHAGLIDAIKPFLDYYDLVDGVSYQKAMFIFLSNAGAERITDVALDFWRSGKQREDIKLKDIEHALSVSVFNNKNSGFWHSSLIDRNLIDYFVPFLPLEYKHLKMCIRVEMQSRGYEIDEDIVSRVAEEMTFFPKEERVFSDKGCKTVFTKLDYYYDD
For experiment [18] the target is unchanged. Nature of the experiment: small-molecule binders of mutant TOR1A in lysate, primary screen, cell lysate, small-molecule microarray, COS7 lysate, 635/667 nm fluorescence (AID 1150).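 Also: score pools 667 nm emission and signal to noise measuring lysate protein binding.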 The note with it: COS7 hTOR1A mutant lysate, 635 nm fluorescence, higher = more signal.
In experiment [19] the test system is Sonic hedgehog protein (Shh). Nature of the experiment: small-molecule binders of Shh protein, primary screen, biochemical, small-molecule microarray, 635/667 nm fluorescence (AID 1151).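 Also: Shh protein binding to compounds spotted on small-molecule microarray slides; score combines spot fluorescence intensity with signal-to-noise across triplicate slides.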 The note with it: small-molecule microarray binding, 635 nm fluorescence; higher = more signal.

Chain of Focal adhesion kinase 1 (Homo sapiens) (Q05397 whole entry, looked up): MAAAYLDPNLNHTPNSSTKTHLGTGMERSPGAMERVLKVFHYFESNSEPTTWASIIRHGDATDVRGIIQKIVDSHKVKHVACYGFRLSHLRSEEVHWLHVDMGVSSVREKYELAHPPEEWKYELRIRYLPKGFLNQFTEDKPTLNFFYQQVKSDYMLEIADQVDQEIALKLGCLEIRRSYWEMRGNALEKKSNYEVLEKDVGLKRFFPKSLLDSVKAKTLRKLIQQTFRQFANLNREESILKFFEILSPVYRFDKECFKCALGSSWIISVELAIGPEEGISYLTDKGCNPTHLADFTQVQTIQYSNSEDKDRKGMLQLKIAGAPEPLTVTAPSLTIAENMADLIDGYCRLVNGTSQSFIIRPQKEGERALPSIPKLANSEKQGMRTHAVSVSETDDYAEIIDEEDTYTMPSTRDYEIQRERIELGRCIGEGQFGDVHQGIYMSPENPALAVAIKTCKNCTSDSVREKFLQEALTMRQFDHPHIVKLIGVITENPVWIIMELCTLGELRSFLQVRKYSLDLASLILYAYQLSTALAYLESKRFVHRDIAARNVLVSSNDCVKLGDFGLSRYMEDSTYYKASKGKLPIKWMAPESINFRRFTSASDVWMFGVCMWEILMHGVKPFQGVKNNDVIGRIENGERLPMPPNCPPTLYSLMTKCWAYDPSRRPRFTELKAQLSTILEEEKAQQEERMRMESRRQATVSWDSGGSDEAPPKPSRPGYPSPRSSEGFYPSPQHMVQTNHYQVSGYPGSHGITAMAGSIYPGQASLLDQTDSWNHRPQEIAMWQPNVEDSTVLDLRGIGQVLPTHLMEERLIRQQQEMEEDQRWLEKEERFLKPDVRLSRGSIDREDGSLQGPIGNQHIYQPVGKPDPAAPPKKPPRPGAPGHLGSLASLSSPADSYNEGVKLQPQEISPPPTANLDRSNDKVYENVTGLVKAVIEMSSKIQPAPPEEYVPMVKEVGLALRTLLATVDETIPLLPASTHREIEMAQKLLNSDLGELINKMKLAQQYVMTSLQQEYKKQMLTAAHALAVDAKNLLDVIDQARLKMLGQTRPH

As to `C#CCN1[C@@H](Cc2ccc(O)cc2)C(=O)O[C@H](Cc2ccccc2)[C@@H]1/C=C/C1CC1`, the composite z-score in experiment [1] is -0.0341; in experiment [2] it was -0.521; in experiment [3], -0.102; in experiment [4], 0.123; in experiment [5], 0.623; in [6], 0.571. Further, the composite z-score is 0.165 in the experiment with Lefty1; -0.202 in experiment [8]; 0.0515 in experiment [10]; -0.196 in [15]; -0.224 in experiment [16]; 0.161 in the experiment with Torsin-1A (Homo sapiens) [17]. For the same molecule, the values for the composite z-score (with Torsin-1A (Homo sapiens) [18]; in [19]) were 0.364 and 0.284, respectively. Also, the z-score in experiment [7] is -1.76; in experiment [9] it was -0.407 (inactive); in experiment [11] it was -4.07 (inactive); in experiment [12] it was 1.75 (inactive); in [13] it was 15.1 (active); in experiment [14], 1.42 (inactive).
For `CCOC(=O)C1=CCC(c2ccc(F)cc2)N(S(=O)(=O)c2ccc(C)cc2)C1` (stereo not given), the composite z-score in experiment [1] was -0.596; in experiment [2], 0.818; in [3] it was 1.52; in [4] it was 0.265; in experiment [5], 0.345; in experiment [6], -0.287. Further, the composite z-score in the experiment with Lefty1 was 0.471; in [8], 0.764; in experiment [10] it was 0.0848; in experiment [15], 0.407; in [16], -0.0963; with Torsin-1A (Homo sapiens) [17] it was 0.827. The composite z-score in the experiment with Torsin-1A (Homo sapiens) [18] was 0.203; in experiment [19], -0.282. For the same molecule, the z-score in experiment [7] is -0.231; in [9], 1.4 (inactive); in experiment [11] it was -2.8 (inactive); in experiment [12], 0.046 (inactive); in experiment [13], 0.481 (inactive); in experiment [14], -0.323 (inactive).
Turning to `COC(=O)[C@@]1(Cc2ccc(OC)cc2)[C@H]2c3cc(C(=O)N4CCCC4)n(CCCNc4ncc(C(F)(F)F)cc4Cl)c3C[C@H]2CN1C(=O)c1ccccc1`, the composite z-score in experiment [1] was 2.65; in experiment [2] it was 1.14; in experiment [3] it was 1.1; in experiment [4], 0.768; in experiment [5], 1.12; in experiment [6] it was -0.167. For the same molecule, the composite z-score in the experiment with Lefty1 stood at 0.337; in experiment [8], 0.626; in [10], 1.53; in [15] it was 1.25; in [16], 0.826; with Torsin-1A (Homo sapiens) [17] it was 0.0188. Also, the composite z-score in the experiment with Torsin-1A (Homo sapiens) [18] was 0.27; in experiment [19], -0.418. For the same molecule, the z-score in experiment [7] was -1.51; in experiment [9] it was 2.54 (inactive); in experiment [11] it was -3.28 (inactive); in [12], 0.0557 (inactive); in experiment [13], 0.769 (inactive); in [14], 0.627 (inactive).
As to `COCCOC(=O)N1C(=O)[C@@]2(c3cc(C#CCCO)ccc31)[C@H](c1ccc(OCCO)cc1)N1[C@H](c3ccccc3)[C@H](c3ccccc3)OC(=O)[C@H]1[C@@H]2C(N)=O`, the composite z-score came to 1.3 in experiment [1]; 1.2 in [2]; 0.711 in [3]; 0.837 in experiment [4]; 1.04 in experiment [5]; 0.752 in experiment [6]. Besides, the composite z-score in the experiment on Lefty1 turned out to be 0.496; in [8], 0.694; in [10] it was 0.711; in experiment [15], 0.266; in experiment [16] it was 0.364; in the experiment with Torsin-1A (Homo sapiens) [17], 0.271. The results for the composite z-score (in the experiment with Torsin-1A (Homo sapiens) [18]; in experiment [19]) were 0.569 and 0.811, respectively. In addition, the z-score is -0.212 in experiment [7]; -1.77 (inactive) in [9]; -1.47 (inactive) in experiment [11]; 0.502 (inactive) in experiment [12]; 0.209 (inactive) in [13]; 1.71 (inactive) in [14].
Consider `O=C1NC(=O)C2C1C=CC(C(O)c1ccc(I)cc1)N2Nc1ccc(Cl)cc1Cl` (stereo not given), for which the composite z-score is 0.258 in [1]; 1.03 in experiment [2]; 0.741 in experiment [3]; 0.978 in [4]; 0.73 in experiment [5]; -0.451 in experiment [6]. The composite z-score is -0.199 with Lefty1; 0.661 in experiment [8]; 0.372 in [10]; 1.34 in experiment [15]; 0.337 in [16]; 0.0137 with Torsin-1A (Homo sapiens) [17]. Moreover, the results for the composite z-score (with Torsin-1A (Homo sapiens) [18]; in [19]) were 0.303 and -0.366, respectively. Also, the z-score in experiment [7] is 0.535; in experiment [9], -1.33 (inactive); in [11], -1.58 (inactive); in experiment [12] it was -1.74 (inactive); in experiment [13], 1.77 (inactive); in experiment [14], -0.299 (inactive).
Turning to `C=CC[C@]1(C(=O)N2CCOCC2)N=C(c2ccc(OCCCO)cc2)O[C@H]1c1ccccc1N=[N+]=[N-]`, the composite z-score in [1] came out at 2.08; in experiment [2], 1.26; in [3] it was 0.804; in experiment [4], 0.979; in experiment [5], 1.14; in experiment [6], 0.287. Besides, the composite z-score in the experiment on Lefty1 was -0.0598; in experiment [8], 1.37; in experiment [10] it was 0.268; in experiment [15] it was 0.883; in [16] it was 0.122; with Torsin-1A (Homo sapiens) [17] it was 0.35. Moreover, the composite z-score with Torsin-1A (Homo sapiens) [18] was 0.705; in [19] it was -0.269. Further, the z-score was -0.0671 in experiment [7]; -10.7 (active) in experiment [9]; -4.25 (inactive) in [11]; -0.0153 (inactive) in experiment [12]; -0.193 (inactive) in experiment [13]; -1.78 (inactive) in experiment [14].
